Measurements taken from article PMC4336329 (PLoS ONE, 2015).
The campaign covered roughly 310,000 compounds. About 14,000 (4.5%) showed an effect of 50% or more. Effects have a minus sign here. This is one part of a sample in which strong results are shown more often than they occur.

The compounds below were run against human ether-à-go-go-related gene (hERG) potassium channel (human, UniProt Q12809) (assay: primary screen, population patch clamp on CHO cells stably expressing hERG; higher = less effect of the substance).
Chain of human ether-à-go-go-related gene (hERG) potassium channel (Q12809 whole entry, looked up): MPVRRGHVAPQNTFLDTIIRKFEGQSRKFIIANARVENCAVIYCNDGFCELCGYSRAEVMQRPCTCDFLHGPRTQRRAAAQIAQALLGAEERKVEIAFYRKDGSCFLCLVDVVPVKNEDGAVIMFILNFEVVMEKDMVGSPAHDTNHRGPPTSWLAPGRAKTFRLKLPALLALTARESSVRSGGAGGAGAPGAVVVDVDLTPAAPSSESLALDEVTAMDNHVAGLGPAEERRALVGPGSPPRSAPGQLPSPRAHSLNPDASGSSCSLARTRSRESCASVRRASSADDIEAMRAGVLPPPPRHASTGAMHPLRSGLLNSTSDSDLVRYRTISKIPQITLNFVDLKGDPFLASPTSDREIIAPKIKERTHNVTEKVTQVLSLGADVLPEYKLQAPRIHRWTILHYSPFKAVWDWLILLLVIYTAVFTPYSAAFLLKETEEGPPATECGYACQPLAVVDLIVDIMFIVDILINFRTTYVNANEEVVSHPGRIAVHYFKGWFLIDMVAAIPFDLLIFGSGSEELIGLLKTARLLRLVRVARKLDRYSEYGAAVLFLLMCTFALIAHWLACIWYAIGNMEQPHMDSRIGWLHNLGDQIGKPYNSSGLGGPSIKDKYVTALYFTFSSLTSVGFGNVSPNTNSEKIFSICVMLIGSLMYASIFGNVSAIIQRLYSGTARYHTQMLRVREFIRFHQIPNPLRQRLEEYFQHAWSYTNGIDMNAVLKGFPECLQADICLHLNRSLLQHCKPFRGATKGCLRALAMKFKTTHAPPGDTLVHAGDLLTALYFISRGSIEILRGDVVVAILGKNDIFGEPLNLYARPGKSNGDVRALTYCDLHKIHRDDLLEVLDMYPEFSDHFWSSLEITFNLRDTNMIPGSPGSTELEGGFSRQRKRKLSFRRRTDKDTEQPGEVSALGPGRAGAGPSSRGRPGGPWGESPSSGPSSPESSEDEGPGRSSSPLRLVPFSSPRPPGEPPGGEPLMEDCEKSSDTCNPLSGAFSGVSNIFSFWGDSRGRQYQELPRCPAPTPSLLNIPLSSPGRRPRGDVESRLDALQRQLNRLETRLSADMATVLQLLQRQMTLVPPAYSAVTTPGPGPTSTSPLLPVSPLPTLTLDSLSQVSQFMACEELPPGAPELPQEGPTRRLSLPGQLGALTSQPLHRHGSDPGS
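Also: peak tail current of the secondary pulse compared with the same well before compound.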

Compound | hERG current change (%, negative = inhibition) at 10uM [%]
CCOC(=O)C1CCN(C(=O)/C(=C/c2ccccc2)NC(=O)c2ccccc2)CC1 | -30
CC(C)CCN1CCN(Cc2nc3c(s2)CCCC3)CC1CCO (stereo not shown) | -28.2
O=C(N/N=C/c1ccncc1)c1ccc(COc2cccc3cccnc23)cc1 | -45.6
CCC(C)NCC(=O)Nc1cc(S(=O)(=O)N(CC)c2ccccc2)ccc1Cl (stereo not shown) | -78.8
COc1ccc(C(=O)Nn2cnnc2)cc1OC | 14.6
CC(C)CC(N)c1cn([C@@H](CCC(=O)O)C(=O)N2CCNCC2)nn1.Cl (stereo partly shown) | 17.2
CC(=O)NS(=O)(=O)c1ccc(NC(=O)COc2ccc(C(=O)c3ccccc3)cc2)cc1 | 15.8
CC(CC(=O)N1CCN(c2ccc(C(F)(F)F)cn2)CC1)n1ccnc1 (stereo not shown) | -66.2
CCOC(=O)c1c(CN(C)C)n(-c2ccccc2)c2cc(Br)c(OC)cc12 | -58.6
Cn1cc(S(=O)(=O)NCc2ccco2)c(=O)n(C)c1=O | 3.03
Cc1ccc(NC(=S)N(CCN(C)C)Cc2cccs2)cc1 | -19.3
CCCC(=O)Nc1ccc(C(=O)NNC(=O)c2cccs2)cc1 | 12.2
CC(C)C(=O)Nc1ccc(NC(=O)CCc2ccccc2)cn1 | 18.4
O=C(Cc1ccc(Br)cc1)NCCc1ccc(F)cc1 | 11.3
CCOc1ccc(NC(=O)C2CCC(C)(C(=O)O)C2(C)C)cc1 (stereo not shown) | 6.49
CC1=CSC2=NC(C(F)(F)F)(C(F)(F)F)NC(=O)N12 | -1.5
COc1cccc(CN2CCN(Cc3nc(C(C)C)cs3)CC2CCO)c1 (stereo not shown) | -73.7
COc1ccc(C)cc1NC(=O)CSCc1ccccc1C | -4
Cc1nc(N=C(N)N)nc2c(C)cccc12 | 25.2
OC1(c2ccccc2F)CCN(Cc2nnnn2CCc2ccccc2)CC1 | 30.9
Oc1ccc(O)c(/C(=N/Nc2ccccc2)c2ccccc2)c1 | 11
Cn1nccc1C(=O)NC1CC(C)(C)Cc2c1cnn2-c1ccc(F)cc1 (stereo not shown) | -61.4
Cc1ccc(SCCNC(=O)c2ccccc2)cc1 | -0.806
O=C(N/C(=C\c1cccc([N+](=O)[O-])c1)C(=O)N1CCOCC1)c1cccc(Br)c1 | -4.26
Cc1ccc(NC(=O)c2cn(CCC#N)nc2-c2ccc3c(c2)OCCO3)c([N+](=O)[O-])c1 | -33.9
